{"source": "PubChem BioAssay", "data": [{"assay": "probe aLefty2 binding to arrayed compounds – biochemical, biotinylated probe, 635/667 nm fluorescence, primary screen (AID 1094);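 further: score merges spot fluorescence near 667 nm with spot signal-to-noise ratio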", "conditions": "small-molecule microarray, higher = more signal", "values": [{"smiles": "CC[C@@H]1C=C(C(=O)O)[C@H](c2ccc(C)cc2)N1S(=O)(=O)c1ccc(C)cc1", "composite z-score": -0.0654}, {"smiles": "COCC(=C=CC[C@@H](O)c1ccc(OCCO)cc1)C[C@@H](O)c1ccccn1", "composite z-score": -0.0931}, {"smiles": "C=CCN1Cc2ccccc2[C@@H]2OC(c3ccc(OCCCO)cc3)=N[C@]2(CCS(=O)(=O)c2ccccc2)C1=O", "composite z-score": 0.0642}, {"smiles": "COc1cc(OC)c(C(O)C2C=CC3C(=O)NC(=O)C3N2Nc2ccccn2)cc1Br", "note": "(stereo unspecified)", "composite z-score": 0.0917}, {"smiles": "COC(=O)[C@H](Cc1ccccc1)N[C@H](/C=C/C1CC1)[C@@H](O)Cc1ccccc1", "composite z-score": -0.279}, {"smiles": "O=C1C2C=CC(C(O)c3ccc4c(c3)OCO4)N(Nc3ccc([N+](=O)[O-])cc3)C2C(=O)N1c1ccccc1", "note": "(stereo unspecified)", "composite z-score": -0.222}, {"smiles": "CC(C)CNC(=O)[C@@]1(Cc2ccccc2I)c2ccccc2C(=O)N(Cc2ccccc2C(F)(F)F)[C@H]1c1ccc(CO)cc1", "composite z-score": -0.101}, {"smiles": "COc1cc2c(cc1O)C(c1cccs1)N(Cc1cccc(OC(F)(F)F)c1)CC2", "note": "(stereo unspecified)", "composite z-score": -0.0785}, {"smiles": "C=C(/C(=C/C[C@H](OC(=O)c1ccncc1)c1ccc(OCCO)cc1)c1cc(C(=O)OC)ccc1OC)C(C)C", "composite z-score": -0.072}, {"smiles": "CC1CC/C=C\\[C@H]2OC34C=CCN(Cc5ccccc5)C(=O)[C@H]3N(C(C)CO)C(=O)[C@@H]4C2C(=O)O1", "note": "(stereo partly specified)", "composite z-score": -0.092}, {"smiles": "CCOC(=O)C[C@H]1[C@H](OC(=O)c2ccc(-c3ccccc3)cc2)[C@@H](NC(=O)c2ccccc2)c2cc(OCCCO)ccc2N1C(=O)Cc1ccc(OC)cc1", "composite z-score": -0.192}, {"smiles": "COc1ccc(NN2C(C(O)c3ccc(N(C)C)cc3)C=CC3C(=O)N(C4CCCCC4)C(=O)C32)cc1", "note": "(stereo unspecified)", "composite z-score": 0.329}, {"smiles": "NC(=O)[C@@H]1[C@H]2C(=O)O[C@H](c3ccccc3)[C@H](c3ccccc3)N2[C@H](c2ccc(O)cc2)[C@@]12C(=O)Nc1ccc(C#CC3=CCCCC3)cc12", "composite z-score": -0.21}, {"smiles": "C=CCC(OC(C)=O)[C@@H]1[C@@H](N(Cc2ccc(-c3cccc(C(F)(F)F)c3)o2)C(=O)c2cccc3ccccc23)c2cc(OCCCO)ccc2N1C(=O)Cc1ccc2ccccc2c1", "note": "(stereo partly specified)", "composite z-score": -0.106}, {"smiles": "O=C1O[C@@H](c2ccccc2)[C@@H](c2ccccc2)N2[C@@H](c3ccccc3OCCO)[C@]3(C(=O)Nc4ccccc43)[C@@H](C(=O)O)[C@H]12", "composite z-score": -0.175}, {"smiles": "O=C1OCCC/C=C\\[C@H]2OC34C=CCN(c5ccc6ccccc6c5)C(=O)[C@H]3N(CCCCCO)C(=O)[C@@H]4C12", "note": "(stereo partly specified)", "composite z-score": -0.156}, {"smiles": "Cc1ccc(S[C@]2(C(=O)NCC(C)C)CC(=O)N(Cc3cc(C(F)(F)F)cc(C(F)(F)F)c3)[C@@H]2c2ccc(CO)cc2)cc1", "composite z-score": 0.522}, {"smiles": "COc1ccc([C@H]2C[C@H]3C(I)=C[C@@H]2C(=O)[C@]32CO2)cc1", "composite z-score": -0.161}, {"smiles": "C=CCNC(=O)[C@@H]1[C@H]2C(=O)O[C@H](c3ccccc3)[C@H](c3ccccc3)N2[C@H](c2ccc(OCCO)cc2)[C@@]12C(=O)N(C(=O)OCCOC)c1ccc(C#CCC(C(=O)OC)C(=O)OC)cc12", "composite z-score": 0.0398}, {"smiles": "COc1ccc([Si](C)(C)[C@H]2[C@H](CCO)O[C@@]3(C(=O)N(Cc4ccccc4)c4ccc(N5CCCCC5=O)cc43)[C@@H]2C)cc1", "composite z-score": -0.17}, {"smiles": "C[N+](C)(C)CCCC[C@@H]1NC(=O)[C@@H]2C[C@H](C(=O)NCCCCCN)[C@H](c3ccc(O)cc3)N2C1=O", "composite z-score": 0.79}, {"smiles": "O=C1C2C=CC(C(O)c3ccc(-c4ccccc4)s3)N(Nc3ccccc3)C2C(=O)N1c1ccccc1", "note": "(stereo unspecified)", "composite z-score": 0.0711}, {"smiles": "COc1ccc(C(=O)Nc2cccc(CN3C(=O)[C@]4(O[C@H](CCn5cc(CCO)nn5)[C@@H]([Si](C)(C)c5ccc(OC)cc5)[C@@H]4C)c4ccccc43)c2)cc1", "composite z-score": 0.143}, {"smiles": "COC(=O)[C@@]1(Cc2ccccc2)[C@H]2c3cc(C(=O)N4CCCC4)n(Cc4ccc(O)c(OC)c4)c3C[C@H]2CN1C(=O)c1ccccc1", "composite z-score": 0.641}, {"smiles": "O=C(NCCN1CCOCC1)[C@@H]1c2ccccc2C(=O)N(Cc2cc(C(F)(F)F)cc(C(F)(F)F)c2)[C@H]1c1ccc(CO)cc1", "composite z-score": -0.0856}, {"smiles": "O=C1C2C=CC(C(O)c3cc(C(F)(F)F)cc(C(F)(F)F)c3)N(Nc3ccccc3)C2C(=O)N1c1ccccc1", "note": "(stereo unspecified)", "composite z-score": -0.0156}, {"smiles": "O=C1OCC=C[C@H]2OC34C=CCN(CCN5CCOCC5)C(=O)[C@H]3N(CCO)C(=O)[C@@H]4[C@@H]12", "note": "(stereo partly specified)", "composite z-score": -0.417}, {"smiles": "CCCCCCc1nc(-c2ccc(-c3ccc(Cl)c(Cl)c3)o2)cc2c1[Si](C(C)C)(C(C)C)O[C@H]2c1ccccc1", "composite z-score": -0.196}, {"smiles": "O=C1C2C=CC(C(O)c3c(F)cccc3Cl)N(Nc3ccccc3F)C2C(=O)N1c1ccccc1", "note": "(stereo unspecified)", "composite z-score": 0.17}, {"smiles": "COc1ccc(C(O)C2C=CC3C(=O)N(C)C(=O)C3N2NC(=O)OC(C)(C)C)c2ccccc12", "note": "(stereo unspecified)", "composite z-score": 0.284}, {"smiles": "OCC1C=C(/C=C/c2ccccc2)CN1Cc1ccccc1Br", "note": "(stereo unspecified)", "composite z-score": 0.0265}, {"smiles": "CN1C(=O)C2C=CC(C(O)c3ccc(F)cc3)N(N(c3ccccc3)c3ccccc3)C2C1=O", "note": "(stereo unspecified)", "composite z-score": 0.0606}, {"smiles": "CC(=CC1CCCCC1)[C@@H](NC(=O)c1cccnc1)c1ccc(-c2ccccc2)cc1", "composite z-score": -0.0042}, {"smiles": "CCN(CC)c1ccc(N2CC=CC34O[C@@H]5C=CCOC(=O)[C@@H]5[C@H]3C(=O)N(CCCCCCO)[C@@H]4C2=O)cc1", "note": "(stereo partly specified)", "composite z-score": -0.192}, {"smiles": "C=C(CCCC)/C(=C/C[C@H](OC(=O)c1ccncc1)c1ccc(OCCO)cc1)c1cc(C(=O)OC)ccc1OC", "composite z-score": -0.187}, {"smiles": "COCCOC(=O)N1C(=O)[C@@]2(c3cc(C#CC4(O)CCCCCC4)ccc31)[C@H](c1ccccc1OCCO)N1[C@H](c3ccccc3)[C@H](c3ccccc3)OC(=O)[C@H]1[C@@H]2C(=O)N1CCc2cc(OC)c(OC)cc2C1", "composite z-score": -0.0903}]}]}
